NALP1 yeast inh – NALP1 inflammasome inhibitors in reconstituted yeast, colorimetric, S. cerevisiae, triplicate retest | S. cerevisiae NALP1/ASC/caspase-1 growth, X-gal OD620, 72 h | inhibition, % at 10 µM | 280,000 tested, 0.61% active; in the data active means inhibition mostly above about 24%, no sharp cut-off; inactive means mostly below about 32%
TIM10 inh – growth inhibitors of isogenic TIM10 control yeast, primary screen, counter-screen for tim10-1 yeast inhibitor project, luminescence, uHTS | S. cerevisiae TIM10 strain growth, BacTiter-Glo luminescence, 24 h | inhibition, % at 10 µM | 330,000 tested, 1.4% active | AID 463195, 2010;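 active means inhibition of 40% or more at the single tested concentration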;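 further: wild-type TIM10 isogenic control strain grown at permissive 25 °C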
tim10-1 inh – growth inhibitors of tim10-1 mutant yeast, primary screen, luminescence, uHTS | S. cerevisiae tim10-1 ts strain growth, BacTiter-Glo, 24 h | inhibition, % at 20 µM | 330,000 tested, 2.2% active;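 active means inhibition of at least 40%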;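 further: mutant grown at 25 °C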
NLRP3 yeast inh – NALP3 inflammasome inhibitors in reconstituted yeast, primary screen, luminescence, uHTS; 330,000 tested, 0.39% active; inhibition, % at 10 µM; Yeast reconstituted NLRP3/ASC/caspase-1, beta-gal luminescence, 24 h;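 active means inhibition of 50% or more; inactive means inhibition below 50%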
V-ATPase pH – regulators of yeast V-ATPase proton pumping, primary screen, pHLuorin cytosolic pH fluorescence; S. cerevisiae; response, % at 10 µM; 350,000 tested, 0.37% active; AID 504577, 2011; in the data active means response mostly above about 7.3%, no sharp cut-off; inactive means mostly below about 5.4%; further: actives read high
tim23-1 inh – growth inhibitors of tim23-1 mutant yeast, primary screen, luminescence, uHTS; inhibition, % at 20 µM; 330,000 tested, 1.3% active; S. cerevisiae tim23-1 growth, BacTiter-Glo luminescence, 24 h;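 active means growth inhibition of the mutant yeast at or above 50%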;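 further: temperature-sensitive mutant grown at 25 °C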
tim10-1 confirm – growth inhibitors of tim10-1 mutant yeast, confirmation, single concentration, luminescence, S. cerevisiae. shares compounds with tim10-1 inh. S. cerevisiae tim10-1 ts strain growth, BacTiter-Glo, 24 h. inhibition, % at 20 µM. 7,400 tested, 56% active. AID 463213, 2010;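 active means inhibition of yeast growth at or above a set limit in either of two repeat tests at 20 µM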;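 further: tim10-1 mutant grown at permissive 25 °C to find synthetic lethal compounds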
TIM10 conf – growth inhibitors of wild-type TIM10 yeast, confirmation, counter-screen for tim10-1 synthetic lethality project, single concentration, luminescence, S. cerevisiae | shares compounds with TIM10 inh | S. cerevisiae tim10 strain growth, BacTiter-Glo luminescence, 24 h | inhibition, % at 10 µM | 4,600 tested, 63% active | AID 463215, 2010;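 active means inhibition of yeast growth at or above a set limit in either of two replicates at 10 µM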; further: this counterscreen used the strain with wild-type TIM10
tim23-1 confirm – tim23-1 mutant yeast growth inhibitors, confirmation, luminescence, single concentration; shares compounds with tim23-1 inh; S. cerevisiae tim23-1 growth, BacTiter-Glo luminescence, 24 h; inhibition, % at 20 µM; 4,400 tested, 83% active; AID 463218, 2010;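 active means inhibition above about 39% in either of two replicate wells at 20 µM, limit read from the data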;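 further: temperature-sensitive tim23-1 mutant grown at 25 °C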
Each line names hits and unclear results; the compound was inactive in the other large screens (follow-up assays come after a bar, where shown). An excerpt weighted towards active compounds, which were near 4.2% of everything screened.

CCNC(=S)N(CCc1c(C)[nH]c2ccc(Cl)cc12)Cc1ccco1	none
CN1CCN(S(=O)(=O)c2ccc(SCCOc3ccccc3)nc2)CC1	TIM10 inh 49, tim10-1 inh 48, tim23-1 inh 57 | tim10-1 confirm 52 | TIM10 conf 49 | tim23-1 confirm 46
O=C(Nc1nc(-c2cccs2)c(C(=O)C(F)(F)F)s1)c1ccco1	TIM10 inh 55.6, tim10-1 inh 55.6, tim23-1 inh 62.4 | tim10-1 confirm 72.8 | TIM10 conf 58.8 | tim23-1 confirm 78.8
C=CCNC(=O)/C(C#N)=C/c1cc(Br)ccc1OC	TIM10 inh 83, tim10-1 inh 78, tim23-1 inh 88 | tim10-1 confirm 84 | TIM10 conf 91 | tim23-1 confirm 71
COc1cccc(C(Nc2ccccn2)c2c(NC(=O)c3ccco3)sc(C)c2C)c1 (centres undefined)	none
Cc1nn2c(NCc3ccccn3)cc(C(C)(C)C)nc2c1-c1ccccc1	TIM10 inh 56.3, tim10-1 inh 61.9, tim23-1 inh 57.5 (no result: NALP1 yeast inh) | tim10-1 confirm 36.8 | TIM10 conf 72.2 | tim23-1 confirm 61.8
O=C(/C(=C/c1ccc(Cl)cc1)c1nc2ccccc2[nH]1)c1ccccc1	TIM10 inh 51, tim10-1 inh 42, tim23-1 inh 51 | tim10-1 confirm 38 | TIM10 conf 35 | tim23-1 confirm 58
O=Nc1ccc(NOC(=O)c2ccccc2)cc1	TIM10 inh 45.9, tim10-1 inh 43.7, tim23-1 inh 59.4 | tim10-1 confirm 53.8 | TIM10 conf 52.9 | tim23-1 confirm 70.1
COc1ccc(NC(=O)N2CCCC2C(=O)NCc2cccs2)cc1 (centres undefined)	none
CCOC(=O)c1c(C)oc2c(F)c(F)c(F)c(F)c2c1=O	tim10-1 inh 42, tim23-1 inh 74 | tim10-1 confirm inactive | tim23-1 confirm 48
CC(C)Cn1c(=S)[nH]c2ccccc2c1=O	none
CCCCc1c(C)c(C#N)c2nc3ccccc3n2c1NCCN(C)C	NALP1 yeast inh 34, TIM10 inh 52, tim10-1 inh 57, tim23-1 inh 65 | tim10-1 confirm 63 | TIM10 conf 37 | tim23-1 confirm 69
CC(Nc1ccc(Cl)cc1)c1cc(Cl)ccc1O (centres undefined)	tim10-1 inh 66.2, tim23-1 inh 64.1 | tim10-1 confirm 57.7 | tim23-1 confirm 51.7
COc1ccccc1C(=O)Nc1cccc2cccnc12	tim10-1 inh 48, tim23-1 inh 72 | tim10-1 confirm 42 | tim23-1 confirm 72
O=C1/C(=C/c2cccc(Cl)c2)CSc2sccc21	none
O=C(Nc1ccccc1)c1ccccc1O	none
COc1ccc(C(=O)O/N=C(\N)c2ccc(OC)c(OC)c2)cc1	TIM10 inh 49, tim10-1 inh 73, tim23-1 inh 53 | tim10-1 confirm 78 | TIM10 conf 40 | tim23-1 confirm 64
C=CCNC(=O)/C(C#N)=C/c1ccccc1Cl	TIM10 inh 66, tim10-1 inh 51, tim23-1 inh 85 | tim10-1 confirm 63 | TIM10 conf 74 | tim23-1 confirm 80
O=C(CSc1ccccc1)N1CCCC(N2CCN(c3cccc(Cl)c3)CC2)C1 (centres undefined)	none
CCOC(=O)CCC(NC(=O)CCCCCCCC(=O)NC(CCC(=O)OCC)C(=O)OCC)C(=O)OCC (centres undefined)	none
COc1ccc(C(=O)O/N=C(\N)c2ccccc2)c(OC)c1	TIM10 inh 70, tim10-1 inh 76, tim23-1 inh 60 | tim10-1 confirm 72 | TIM10 conf 67 | tim23-1 confirm 87
O=C(CCSc1ccccc1Cl)Nc1cccc([N+](=O)[O-])c1	TIM10 inh 52, tim10-1 inh 56, tim23-1 inh 54 | tim10-1 confirm 50 | TIM10 conf inactive | tim23-1 confirm 62
CC(NC(=O)c1cc(COc2ccc(-n3cncn3)cc2)on1)c1ccc(F)cc1 (centres undefined)	none (no result: NALP1 yeast inh, TIM10 inh, tim10-1 inh, NLRP3 yeast inh, tim23-1 inh)
Cn1cc(CN2CCC(CO)(CCCc3ccccc3)CC2)c(-c2ccccc2)n1	none (no result: NALP1 yeast inh)
Cc1ccc(CNC(=O)c2sc3nc4c(c(C(F)(F)F)c3c2N)CCC4)cc1	none
COc1ccc(C(=S)N2CCOCC2)cc1OC(=O)c1ccc([N+](=O)[O-])cc1[N+](=O)[O-]	TIM10 inh 71, tim10-1 inh 60, tim23-1 inh 58 | tim10-1 confirm 74 | TIM10 conf 68 | tim23-1 confirm 68
Oc1ccccc1-c1cc(-c2ccccc2Cl)[nH]n1	TIM10 inh 64, tim10-1 inh 73, tim23-1 inh 76 | tim10-1 confirm 53 | TIM10 conf 58 | tim23-1 confirm inactive
COc1ccc(N(CCC#N)C(=O)/C(C#N)=C\c2cccs2)cc1	none
COc1ccccc1C(=O)OCc1c(-c2ccccc2)ncc2ccccc12	none (no result: NALP1 yeast inh)
CC(C1CC1)N(C(=O)c1ccccc1O)c1ccccc1 (centres undefined)	none | tim10-1 confirm inactive
O=S(=O)(c1ccccc1)N1CCN(CCc2ccccc2)CC1	none
CCN(Cc1ccccc1)C(c1ccccn1)c1nnnn1C(C)(C)CC (centres undefined)	TIM10 inh 52, tim10-1 inh 42, tim23-1 inh 66 | tim10-1 confirm 47 | TIM10 conf 51 | tim23-1 confirm 55
Cc1c(C(=O)N2CCN(c3ccccc3F)CC2)sc2nc(-c3ccccc3)cn12	TIM10 inh 54.0, tim10-1 inh 54.3, tim23-1 inh 53.5 | tim10-1 confirm 53.5 | TIM10 conf 51.0 | tim23-1 confirm 75.3
CC(C)c1[nH]nc2c1C(c1cccnc1)C(C#N)=C(N)O2 (centres undefined)	none
CCOc1ccccc1C(=O)Nc1cc2c(cc1N1CCCC1)n(CC)c(=O)n2CC	tim10-1 inh 48.1, tim23-1 inh 56.8 | tim10-1 confirm inactive | tim23-1 confirm 50.6
CCOC(=O)CSC1=NC(=O)/C(=C/c2ccc(Br)cc2)S1	TIM10 inh 61, tim10-1 inh 49, tim23-1 inh 61 | tim10-1 confirm 62 | TIM10 conf 52 | tim23-1 confirm 70
N#CC(C(=O)Nc1cccc(Cl)c1)=C1Nc2ccccc2N1	none

Screens: PubChem, several laboratories
